Drawing on PubChem BioAssay (NCI), this text covers growth for seven compounds.

The panel holds about 83,000 compounds, 20% with a hit somewhere; the sample as a whole holds those more often.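 Single-dose data. Exposure time 48 hours. Values below 10 considered active.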 Values without a mark were called inactive. Calls of active or inactive are those of the source.

Common to all, as to test: NCI-60 one-dose screen, 48 h (100 = growth as untreated, 0 = no growth, -100 = all killed)
Holding throughout (settings): 10 µM unless noted

In assay [1] the test system is SK-MEL-2 melanoma.
Assay [2] concerns EKVX NSCLC.
Assay [3] has as its system SN12C renal.
In assay [4] the test system is UO-31 renal.
The subject of assay [5] is TK-10 renal.
Assay [6] relates to ACHN renal.
For assay [7], the system named is CAKI-1 renal.
Assay [8] relates to A498 renal.
For assay [9], the system named is CCRF-CEM leukemia.
Assay [10] relates to MOLT-4 leukemia.
Assay [11] relates to SR leukemia.
Assay [12] concerns RPMI-8226 leukemia.
The test system of assay [13] is OVCAR-8 ovarian.
In assay [14] the test system is OVCAR-5 ovarian.
The subject of assay [15] is OVCAR-4 ovarian.
Assay [16] has as its system SK-OV-3 ovarian.
Assay [17] deals with IGROV1 ovarian.
The subject of assay [18] is OVCAR-3 ovarian.
Assay [19] deals with NCI/ADR-RES ovarian.
Assay [20] concerns HS 578T breast.

For `CC(C)(C)OC(=O)N1C/C(=C\c2ccc(F)cc2)C(=O)/C(=C/c2ccc(F)cc2)C1`, the growth is -36.4% (active) in assay [1]; -52.6% (active) in [2]; -93.7% (active) in assay [3]; -73.5% (active) in [4]; 10% in assay [5]; -100% (active) in assay [6]. Further, the growth is -37.4% (active) in [7]; 97% in assay [8]; -6.19% (active) in assay [9]; -7.57% (active) in assay [10]; -11.1% (active) in assay [11]; -15.4% (active) in assay [12]. For the same compound, the growth in assay [13] is -68.3% (active); in assay [14] it was -81.9% (active); in assay [15], -9.66% (active); in [16], 0.0941% (active); in assay [17] it was -56.8% (active); in assay [18], -90% (active). Besides, in [19], the growth is -56.8% (active).

Regarding `O=C1N/C(=N\c2nccs2)S/C1=C\c1ccc([N+](=O)[O-])cc1`, the growth in assay [1] was 16.8%; in assay [2] it was 14.3%; in assay [3], 11.9%; in assay [4], 12.6%; in assay [5] it was 31.9%; in [6], 11.3%. For the same compound, the growth in assay [7] was 18.8%; in [8] it was 33.8%; in [9] it was -0.568% (active); in [10], 11.9%; in assay [11] it was 25.5%; in [12], 6.29% (active). In addition, the growth in assay [13] was 14.3%; in [14], 32.8%; in assay [15] it was 12.4%; in [16], 52.7%; in assay [17], 23.6%; in assay [18], 12.7%. Moreover, the growth in [19] is 8.78% (active).

As to `O=C(Nc1ccc(-c2ccc3c(c2)NC(=O)/C3=C\c2ccc[nH]2)cc1)Nc1ccc(Cl)c(Cl)c1`, the growth in [1] is 88.9%; in assay [2], 46.5%; in assay [3], 68.7%; in [4], 54.9%; in assay [5] it was 77.6%; in [6] it was 53.7%. Further, the growth in assay [7] is 39.1%; in assay [8], 101%; in [9] it was 33.1%; in assay [10], 33.5%; in assay [11], 16%; in assay [12], 41.1%. The growth was 55.6% in assay [13]; 67.9% in assay [14]; 37.6% in assay [15]; 94.7% in assay [16]; 65.7% in [17]; 12.9% in assay [18]. In addition, in assay [19], the growth was 51.4%.

Consider `CC(Nc1ncnc2ccc(-c3ccc4oc(N)nc4c3)cc12)c1ccccc1` (stereo not drawn), for which the growth was 34.6% in assay [1]; 5.01% (active) in assay [2]; -17.7% (active) in [3]; -76.4% (active) in [4]; -41.4% (active) in assay [5]; -64.2% (active) in [6]. For the same compound, the growth was -40.6% (active) in assay [7]; 49.8% in assay [8]; 2.38% (active) in [9]; -39.9% (active) in assay [10]; -53.7% (active) in [11]; -17.9% (active) in assay [12]. The growth in assay [13] was -40.7% (active); in assay [14], 25.4%; in assay [15] it was -85.8% (active); in [16], -22.2% (active); in assay [17], -77.5% (active); in assay [18], -19.5% (active). Further, the growth in assay [19] was -18.7% (active).

As for `O=C(N/N=C/c1ccoc1)c1[nH]c2ccc(Br)cc2c1-c1ccccc1`, the growth in assay [1] was -84.5% (active); in [2], -97.6% (active); in assay [3] it was -95.8% (active); in [4] it was -82.5% (active); in assay [5], -82.5% (active); in assay [6] it was -100% (active). The growth in assay [7] is -99.6% (active); in assay [8], -82.9% (active); in assay [9], -12.1% (active); in [10] it was -5.76% (active); in assay [11] it was -13.1% (active); in [12] it was 2.8% (active). In addition, the growth in [13] is -47.6% (active); in assay [14] it was -100% (active); in assay [15], -86.8% (active); in assay [16], -83.6% (active); in assay [18] it was -45.8% (active); in assay [20], -28% (active). In [19], the growth was -72.5% (active).

For the compound `COC(=O)c1cc(C(=O)CBr)n2c1ccc1c3ccccc3ccc12`, the growth in assay [1] was 113%; in assay [2], 60.1%; in assay [3] it was 51.1%; in [4], 24.3%; in assay [5], 84.3%; in [6], 17.4%. Moreover, the growth in [7] was 54%; in assay [8], 101%; in assay [9], 14%; in assay [10] it was 6.44% (active); in [11], 2.25% (active); in assay [12], 38.7%. Also, the growth was 31.3% in [13]; 72.8% in assay [14]; 101% in assay [15]; 62% in assay [16]; 33.5% in assay [17]; 103% in assay [18]. For the same compound, the growth in assay [19] was 57.4%.

Take `COc1cc2cc(C(=O)N3C[C@@H](CCl)c4c3cc(OC(=O)N(CCC(=O)N3CCN(C)CC3)C3CCCCC3)c3ccccc43)[nH]c2c(OC)c1OC`: the growth in assay [1] was -82.4% (active); in assay [2] it was -78.8% (active); in assay [3], -82.8% (active); in assay [4], -73.2% (active); in [5], -71.3% (active); in [6], -84.6% (active). The growth was -79.1% (active) in assay [7]; -19.9% (active) in [8]; -34.3% (active) in assay [9]; -19.8% (active) in assay [10]; -38.8% (active) in assay [11]; -30.3% (active) in assay [12]. Moreover, the growth in assay [13] was -48.3% (active); in [14], -59.1% (active); in [15] it was -83.5% (active); in [16] it was -57.7% (active); in [17] it was -59.2% (active); in [18] it was -65.3% (active). Also, the growth in assay [19] is -62.1% (active).
